In PubChem BioAssay (NCATS):
Inconclusive results are not listed. Activity calls are given as the source filed them. Calls come from the whole dose curve; as a rule, active = well fitted inhibition curve with a large enough effect; inconclusive = small, poorly fitted or top-dose-only effect; inactive = flat fitted curve, though single readings scatter.

How the values were obtained:
[1] = system: CRL-7250; experiment: Cytotoxic Profiling of Annotated Libraries Using Quantitative High-Throughput Screening (AID 1296008); settings: Five cell lines viability, CellTiter-Glo ATP luminescence, 48-72 h; max response: stronger effect = lower value; note: potency is the fitted concentration of half-maximal effect; for max response: % is set by controls: 0 for no effect and ±100 for the full control effect
Procedure, shortened: (§1)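 Compounds were pin-transferred onto cells and incubated 48 or 72 hr at 37 degree Celsius, 95% humidity. CellTiter-Glo was added, plates sat 10 min at room temperature, then ATP-coupled luminescence was imaged as the viability read-out.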

[2] = system: HEK293; experiment: as above; settings: Five cell lines viability, CellTiter-Glo ATP luminescence, 48-72 h; max response: stronger effect = lower value
Procedure, shortened: as §1

[3] = system: HaCat; experiment: as above; settings: Five cell lines viability, CellTiter-Glo ATP luminescence, 48-72 h; max response: stronger effect = lower value
Procedure, shortened: as §1

[4] = system: NIH3T3; experiment: as above; settings: Five cell lines viability, CellTiter-Glo ATP luminescence, 48-72 h; max response: stronger effect = lower value
Procedure, shortened: as §1

[5] = system: HACAT; experiment: qHTS assay to identify novel small-molecules to repurpose for Merkel cell carcinoma treatment (AID 1296009); settings: MCC and control cell lines, CellTiter-Glo viability, 72 h; at 44.8 µM (top of the series) unless noted
Procedure, shortened: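 Viability readout: ATP luminescence (CellTiter-Glo) after 72 hr drug exposure at 37 degree celsius. Dose-response format was 8 points for NPC and 11 points for MIPE; data normalized to in-plate controls.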
Note: nearly all actives have a fitted effect of over 60% in size.

CC[C@@H](C)Nc1cc(C(=O)NC2CC3CCC(C2)N3c2ccc(C(=O)C3CC3)cn2)c(C)cc1C(N)=O (stereo partly drawn)
active: Potency [1] 259 nM | Potency [2] 130 nM | Potency [3] 184 nM | Potency [4] 206 nM

CCc1c[nH]c2ncnc(N3CC[C@](N)(CNC(=O)c4ccc(F)cc4F)C3)c12
inactive: max response [1] -13.8% | max response [3] -5.86% | max response [4] 4.64%
active: Potency [2] 1160 nM

COc1ccc(N(C(=O)Nc2c(C)cccc2C)c2cc(Nc3ccc(N4CCN(C)CC4)cc3)ncn2)c(OC)c1
active: Potency [1] 2910 nM | Potency [2] 14600 nM | Potency [3] 7310 nM | Potency [4] 2060 nM

COC1=CC(=O)C[C@@H](C)[C@@]12Oc1c(Cl)c(OC)cc(OC)c1C2=O
inactive: max response [1] -44.3% | max response [2] -102% | max response [3] -90.1% | max response [4] -50.9%

Cc1ccc(NC(=O)c2ccc(CN3CCNCC3)cc2)cc1Nc1nccc(-c2cccnc2)n1
active: Potency [2] 10300 nM
inactive: max response [1] -21.4% | outcome [3] | outcome [4] | outcome [5]

CC(C)C[C@@H]1NC(=O)[C@@H]2C[C@@]34C[C@@H]5[C@@]6(C)CCCC(C)(C)C6CC[C@@]5(C)N(c5ccccc53)[C@H]4N2C1=O (stereo partly drawn)
inactive: outcome [3] | max response [4] -3.44% | outcome [5] inactive [at 17.4 µM]
active: Potency [1] 502 nM | Potency [2] 796 nM

CC(C)=C1C[C@@]2(C)C(=CC1=O)CC[C@@H](OC(=O)/C(C)=C/CO)[C@@H]2C
active: Potency [1] 3210 nM | Potency [2] 1280 nM
inactive: outcome [3] | max response [4] -20.7% | outcome [5]

Cc1cccc(CC(=O)N2CCc3c2ccc(-c2cn(C)c4ncnc(N)c24)c3F)n1
active: Potency [1] 1840 nM | Potency [2] 5800 nM
inactive: outcome [3] | max response [4] 3.48% | outcome [5]

CC(C)NCCCn1c(Sc2cc3c(cc2I)OCO3)nc2c(N)ncnc21
active: Potency [1] 411 nM | Potency [2] 184 nM | Potency [3] 231 nM | Potency [4] 291 nM

CCNC(=O)Nc1ccc(-c2nc3c(c(N4CCOCC4C)n2)CCN(C2COC2)C3)cc1 (stereo not drawn)
active: Potency [1] 206 nM | Potency [2] 1460 nM | Potency [4] 2310 nM
inactive: max response [3] -28.1%

C[C@@H]1CN(CC(=O)N2CC(C)(C)c3ncc(Cc4ccc(F)cc4)cc32)[C@@H](CN2CCOC[C@H]2C)CN1
inactive: max response [1] -4.83% | max response [2] -21.9% | outcome [3] | outcome [4] | outcome [5]

CCC(CC)C(=O)OC12C(OC(=O)C(C)C)C(C)C3(O)C(C=C(CO)CC4(O)C(=O)C(C)=CC43)C1C2(C)C (stereo not drawn)
inactive: max response [1] 0.624% | max response [2] -5.82% | outcome [3] | outcome [4] | outcome [5] inactive [at 17.4 µM]

CN[C@@H]1[C@H](O[C@H]2[C@H](O[C@@H]3[C@@H](O)[C@H](O)[C@@H](N=C(N)N)[C@H](O)[C@H]3N=C(N)N)O[C@@H](C)[C@]2(O)CO)O[C@@H](CO)[C@H](O)[C@H]1O
inactive: max response [1] 1.43% | max response [2] -16.2% | max response [3] -0.834% | max response [4] 3.49%

Cc1cc(-c2ncc(-c3cccnc3)cc2/C=C/c2ccccc2)cnc1-c1cccnc1
active: Potency [2] 2590 nM
inactive: outcome [1] | outcome [3] | max response [4] 3.84% | outcome [5]

CC(C)c1ccccc1OC(=O)NCCc1ccc2ccccc2c1
inactive: max response [1] -4.95% | max response [2] 2.54% | max response [3] 3.54% | max response [4] 3.78%

CC(C)c1cc2c(N3CCN(C4=NCC(C)(C)S4)CC3)ncnc2s1
inactive: outcome [3] | max response [4] -29.7% | outcome [5]
active: Potency [1] 3660 nM | Potency [2] 1300 nM

CC(=O)OC(C)(C)/C=C/C(=O)[C@](C)(O)[C@H]1C(O)C[C@@]2(C)[C@@H]3CC=C4[C@@H](C=C(O[C@@H]5O[C@H](CO)[C@@H](O)[C@H](O)[C@H]5O)C(=O)C4(C)C)[C@]3(C)C(=O)C[C@]12C (stereo partly drawn)
inactive: outcome [1] | max response [2] -18.4% | outcome [3] | outcome [4] | outcome [5] inactive [at 17.4 µM]

Cc1ccc(C(=O)Nc2ccc(CN3CCN(C)CC3)c(C(F)(F)F)c2)cc1C#Cc1cnc2[nH]ncc2c1
active: Potency [1] 58 nM | Potency [2] 5800 nM | Potency [3] 1640 nM | Potency [4] 580 nM

CC(/C=C/C(=O)NO)=C\[C@@H](C)C(=O)c1ccc(N(C)C)cc1
active: Potency [1] 2910 nM | Potency [2] 1160 nM | Potency [3] 920 nM | Potency [4] 1300 nM

CC1CC(=O)C2=C(C1)C1OC1C1(O)C2C(=O)c2cccc(O)c2C1O (stereo not drawn)
inactive: max response [1] -42.8% | max response [2] -91.9% | max response [3] -53.4% | max response [4] -27%

Cc1ccccc1C(C(=O)NC1CCCCC1)N(C(=O)Cn1cnc2ccccc21)c1cccc(F)c1 (stereo not drawn)
inactive: max response [1] -31.4%
active: Potency [2] 16400 nM | Potency [3] 8200 nM | Potency [4] 18400 nM
